# Sampled rows, rich in hits. Any-hit rate of the full collection: about 1.2%.
# GRK2 inh – human GRK2 inhibition via aptamer displacement; P25098; bead flow cytometry, FAM-aptamer displacement from GRK2; inhibition of aptamer binding, % at 10 µM; hit rate 0.59% among 330,000; AID 488847;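 active = inhibition of aptamer binding above 40%, roughly 3 SD of noise, on plates passing a quality check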;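 also: median bead fluorescence of bound FAM aptamer so fluorescent compounds give negative values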
# NTR1 ag – NTR1 (human) agonism | P30989 | NTR1-U2OS beta-arrestin-GFP spot imaging, agonist mode | activation, % at 20 µM | hit rate 0.17% among 330,000 | AID 493036;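 active = activation at or above 40% of the spot to cytoplasm intensity ratio, with at least 20 cells analyzed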;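 also: 0% = DMSO without peptide and 100% = 100 nM NTR1 peptide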
# Target sequence (P30989 whole entry, looked up): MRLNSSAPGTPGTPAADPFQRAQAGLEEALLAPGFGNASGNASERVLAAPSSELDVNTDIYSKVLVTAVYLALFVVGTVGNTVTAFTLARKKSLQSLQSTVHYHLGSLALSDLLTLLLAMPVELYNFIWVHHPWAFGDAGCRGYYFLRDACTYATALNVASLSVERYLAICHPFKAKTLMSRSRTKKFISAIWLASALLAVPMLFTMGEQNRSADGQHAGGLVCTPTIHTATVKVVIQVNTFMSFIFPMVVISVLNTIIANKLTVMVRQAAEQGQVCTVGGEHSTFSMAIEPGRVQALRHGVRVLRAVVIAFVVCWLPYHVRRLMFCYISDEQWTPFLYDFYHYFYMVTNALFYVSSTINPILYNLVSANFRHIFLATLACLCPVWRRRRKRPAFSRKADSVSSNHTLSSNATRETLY
# Platelet DG rel – platelet dense granule release activity; human platelet-rich plasma, SFLLRN dense granule ATP release, luminescence; inhibition, %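 (compounds screened at 7.5 µM in platelet-rich plasma)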; hit rate 0.22% among 300,000;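 active = mean replicate score, as percent of positive control, at or above 50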
# beta cell repl – MIN6 beta-cell proliferation induction; proliferation, % at 10 µM; hit rate 0.29% among 330,000; MIN6 cells proliferation, ATPlite luminescence, 48 h; cells starved in 0.2% serum; 100% = growth in 10% serum;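 active = compounds whose signal lies at least 3.5 SD above the mean of all wells on their plate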;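 also: 0% = DMSO-treated cells in low-serum medium and 100% = 10% serum control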
# NTR1 ag confirm – confirmation of agonists of human NTR1 | hit rate 38% among 480 | shares compounds with NTR1 ag | activation, % at 20 µM | NTR1-U2OS beta-arrestin-GFP translocation imaging;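 active = mean activation at 20 µM of at least 40%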;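 also: 0% = DMSO without peptide and 100% = 100 nM NTR1 peptide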
# * hit, by the source's call; · = no result given.
SMILES,GRK2 inh,NTR1 ag,Platelet DG rel,beta cell repl,NTR1 ag confirm
Cc1ccc(S(=O)(=O)N2CCOCC2)cc1NS(=O)(=O)c1ccc(F)c(F)c1,0.0,0.1,·,4.3,·
COc1ccc(C(=O)O/N=C(/c2ccccc2)c2ccncc2)cc1,2.0,2.1,12.4,3.1,·
CCOC(=O)/C=C/[C@H]1CCc2cccc(Cl)c2O1,0.0,-1.4,·,-2.6,·
Cn1c(SCC(=O)NNC(=O)c2ccccc2Br)nnc1C(F)(F)F,1.0,-1.0,·,1.2,·
Cc1cc(C)n(-c2nc(N(c3ccccc3)c3ccccc3)nc(-n3nc(C)cc3C)n2)n1,4.0,83.7*,-3.8,-6.4,74.8*
COCCN(C(=O)C1=COCCO1)c1c(N)n(CC(C)C)c(=O)[nH]c1=O,0.0,0.9,·,-0.9,·
CC(C)(C)NC(=O)C(c1ccc(F)cc1)N(C(=O)CCC(=O)Nc1ccccn1)C1CCCC1 (configuration not stated),0.0,-0.4,-1.6,-1.5,·
COc1ccc(-n2nc(C(=O)c3cccs3)cc(-c3nc4ccccc4[nH]3)c2=N)cc1,0.0,76.5*,3.8,-5.9,13.3
COc1ccc(-c2cc3nc4n(c(=O)c3s2)CCC4)cc1,2.0,3.6,22.6,-4.8,·
Cc1cccc(NC(=O)c2nc[nH]c2C(=O)N[C@@H](CC(C)C)C(=O)OC(C)(C)C)c1,1.0,51.9*,-2.7,-8.3,24.3
COc1ccccc1/C=C\C=N\n1c(-c2ccc(Cl)cc2)n[nH]c1=S,0.0,48.6*,-9.9,-0.5,9.4
O=C(Nc1ccc(Cl)c(C(F)(F)F)c1)NC1CC2CCCC(C1)N2Cc1ccccc1 (configuration not stated),0.0,43.7*,7.6,-5.0,22.6
COc1ccccc1C(=O)Nc1ccc2c(C)cc(=O)oc2c1,3.0,-0.7,-12.4,-2.1,·
Fc1ccc(-n2nnnc2-c2cnc(-c3cccs3)nc2C(F)(F)F)cc1,3.0,48.7*,1.1,-5.8,66.8*
Cc1nn(C)c2ncc(C(=O)c3ccccc3O)cc12,0.0,0.7,-4.4,0.0,·
Cc1ccccc1C(=O)Nc1nncs1,2.0,-1.1,2.7,0.6,·
CC(C)C[C@H](NC(=O)c1[nH]cnc1C(=O)Nc1ccc(Cl)cc1)C(=O)OC(C)(C)C,0.0,55.7*,-1.5,-8.4,31.9
CN(C)S(=O)(=O)N1CCN(c2ccc([N+](=O)[O-])c(NC3CC3)c2)CC1,0.0,2.1,-1.8,6.0,·
O=C(OCc1nnc(-c2ccc(Cl)cc2)o1)c1ccc(O)cc1,3.0,2.2,0.8,-1.1,·
Cc1cccc(CCNC(=O)C2CCN(S(=O)(=O)c3ccccc3)CC2)c1,1.0,-1.4,0.1,-1.1,·
O=C(Nc1ccc(Oc2c(F)c(F)c(F)c(F)c2F)cc1)OC1CCN2Cc3ccccc3N=C12 (configuration not stated),0.0,40.5*,-2.3,-4.2,54.0*
COc1cc(C(=O)N/N=C/c2ccc(OC(=O)c3ccccc3Cl)cc2)ccc1O,1.0,49.1*,2.7,-5.0,9.1
Cc1ccc(C(=O)/C=C/C(=O)c2ccc(C)cc2)cc1,2.0,41.6*,27.2,-6.5,73.1*
COc1ccc(C(CCN2CCCCC2)c2c(OC)cc(OC)c3c(-c4ccccc4)cc(=O)oc23)cc1 (configuration not stated),0.0,41.5*,2.0,-8.4,41.2*
CCCCOc1ccc2c(c1)C(=O)c1cc(O)ccc1-2,3.0,40.6*,-8.8,-5.0,9.2
SMILES,GRK2 inh,NTR1 ag,Platelet DG rel,beta cell repl,NTR1 ag confirm
CC(C)CC1NC(=O)c2ccccc2-n2c1nc1ccc(Cl)cc1c2=O (configuration not stated),2.0,-2.2,·,2.6,·
CC(C)c1ccc(NC(=O)CN2C(=O)COc3ccc(S(=O)(=O)N4CCOCC4)cc32)cc1,2.0,0.9,7.0,-0.3,·
Cc1cc(C(=O)NC2CCCCCCC2)ccc1[N+](=O)[O-],0.0,0.2,-17.1,-3.4,·
Cc1cc2cc(CN(Cc3ccc4c(c3)OCO4)Cc3nnnn3C3CCCC3)c(=O)[nH]c2cc1C,0.0,11.4,6.6,-2.6,·
COc1cc(/C=C/C(=O)c2ccc(C)c([N+](=O)[O-])c2)cc(OC)c1O,2.0,30.2,21.8,-5.7,·
CCCCCCCNC(=O)C1(CC2CC(c3ccc(Cl)cc3)=NO2)CCN(C(=O)C2(C)CC2)CC1 (configuration not stated),1.0,2.6,3.8,-7.5,·
Cc1ccccc1-n1nc(C(=O)c2cccs2)cc(-c2nc3ccccc3[nH]2)c1=N,0.0,55.0*,3.9,-5.9,1.7
CCOc1ccccc1C(=O)NCC(=O)NNC(=O)c1cccc(S(=O)(=O)Nc2ccc(OC)cc2)c1,1.0,-0.1,3.3,-2.4,·
CCOc1ccc(CN2CCN(S(=O)(=O)c3ccc(NC(C)=O)cc3)CC2)cc1,0.0,2.7,-0.8,-0.5,·
COc1ccc(-c2cc(-c3cc(C)ccc3O)[nH]n2)cc1,0.0,43.5*,-0.9,-5.2,14.4
CC(=O)Nc1ccccc1C(=O)C(=O)Nc1cccc(C(=O)NCc2ccccc2)c1,0.0,-0.6,2.2,-0.1,·
CC(C)(C)OC(=O)NCCCCCNC(=O)c1[nH]cnc1C(=O)Nc1ccc(Cl)cc1,2.0,47.5*,·,-7.3,21.7
CC(=O)c1cccc(NC(=O)Nc2ccc(C(=O)N3CCCC3)cc2)c1,0.0,0.4,7.0,-3.9,·
COc1cc(S(=O)(=O)N(Cc2cccnc2)Cc2ccco2)ccc1-n1cnnn1,0.0,0.2,-7.9,0.9,·
COC(=O)C1=C(C)Nc2nnnn2C1c1ccccc1Cl (configuration not stated),1.0,0.6,2.3,0.6,·
COc1ccc(CCn2c(=N)c(C(=O)NC3CCCC3)cc3c(=O)n4cccc(C)c4nc32)cc1,5.0,50.3*,5.4,-6.7,38.7
CC(C)c1nnc(NC(=O)CCC2CCCCC2)s1,0.0,40.8*,-0.4,-1.5,32.8
COc1cc2c(cc1OC)C(SC)=NC(C)(C)C2,4.0,48.3*,-5.7,-3.8,80.3*
CCC(C)NC(=O)c1c(N)n(/N=C/c2cccnc2)c2nc3ccccc3nc12 (configuration not stated),2.0,41.4*,-5.8,-5.5,46.2*
COc1cccc(/C=C/C(=O)c2ccc(C)c([N+](=O)[O-])c2)c1,2.0,66.3*,1.5,-5.4,1.6
CC(C)Cc1nnc(NC(=O)c2cc([N+](=O)[O-])ccc2N2CCOCC2)s1,5.0,0.5,0.6,1.9,·
O=C1CC(c2ccccc2)Cc2nc3nc(C(F)(F)F)nn3cc21 (configuration not stated),0.0,49.2*,5.5,-4.0,0.7
O=C(NCCCN1CCOCC1)c1onc(CSc2ccc(F)c(F)c2)c1C(=O)NCCCN1CCOCC1,1.0,-0.1,-0.8,-5.1,·
Cc1cccc(NC(=O)c2nc[nH]c2C(=O)N[C@@H](Cc2ccccc2)C(=O)OC(C)(C)C)c1,2.0,51.2*,-1.5,-8.6,53.1*
